For 92 molecules, inhibition results are on record in PubChem BioAssay AID687043 (Milwaukee Institute for Drug Discovery, 2013).

Out of some 16,000 compounds screened, about 250 (1.6%) were called active.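 How the source made its calls: active means inhibition above the average over every tested compound plus 3 SD (cut at about 40% in these data); inactive means the rest.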 For the sample, actives were picked, then their nearest neighbours and some compounds at random.

The assay concerns Hepatitis C virus NS3 helicase. The assay is described as follows: compounds blocking NS3h DNA binding – biochemical, fluorescence polarization, ChemBridge library, primary screen (AID 687043). The note with it: NS3h Cy5-dT15 DNA binding, at 100 µM, stronger effect = higher value. On the technique in general: Fluorescence polarisation rises when a labelled molecule tumbles more slowly, as on binding a larger partner.
The inhibition is the drop in the measured response relative to a control, in per cent. On to `Cc1cc(C)cc(N2C(=O)NC(=O)/C(=C\c3ccc(F)cc3)C2=O)c1`, for which the inhibition was 21.8% (inactive).

Consider `O=C(O)COc1ccc2c(=O)c(Oc3ccccc3Br)coc2c1`, for which the inhibition is 4.5% (inactive). Consider `O=S(=O)(Nc1ccc(O)c(-c2c(O)ccc3ccccc23)c1)c1cc(Cl)ccc1Cl`, for which the inhibition is 4.2% (inactive). `COC(=O)c1cc(C(=O)N(Cc2ccccc2)c2ccccn2)cc([N+](=O)[O-])c1`: the inhibition is 8.4% (inactive). With `O=C(c1ccncc1)N1N=C(c2ccc(Cl)cc2)CC1(O)C(F)(F)F` (configuration not stated), the inhibition was 13.4% (inactive). The figure for `O=C(/C=C/c1ccc(Cl)cc1)Nc1ccc(-c2nc3ccccc3o2)c(O)c1` is 9.9% (inactive). As to `COc1cc(/C=C2/SC(=S)N(C)C2=O)ccc1OC(=O)c1cccs1`, the inhibition is 2.6% (inactive). The figure for `O=c1[nH][nH]c(=O)c2cc(N3CCCC3)ccc12` is 4.3% (inactive); for `CCCC(=O)Nc1cccc(NC(=O)c2ccc(-c3ccc(Cl)cc3Cl)o2)c1` it is 8.9% (inactive).

Turning to `COc1ccccc1N1CCN(/N=C(/C)c2ccncc2)CC1`, the inhibition was -3.7% (inactive). Next, `Cc1c(C=O)c(=O)oc2c3c4c(cc12)CCCN4CCC3`: 1.3% (inactive); `CCOc1ccc(NC(=O)CC2S/C(=N/N=C3/CCCc4ccccc43)NC2=O)cc1` (configuration not stated): 16.3% (inactive); `N/C(=N/OC(=O)c1ccccc1F)c1ccc(Br)cc1`: -3.4% (inactive).

For the molecule `CCOc1cc(/C=C2\C=C(c3ccc(C)cc3)OC2=O)ccc1OC(C)=O`, the inhibition is -4.9% (inactive). For `COc1ccc(S(=O)(=O)NCCC(C)C)cc1`, the inhibition is 4.2% (inactive).

In the case of `O=C1NC(=Nc2ccc(F)cc2)S/C1=C/c1ccc(Br)cc1`, the inhibition was 4.6% (inactive). Next, `CC(C)n1c(O)c(C2=c3ccccc3=NC2=O)sc1=S`: 6.8% (inactive); `O=C1C2ON(c3ccccc3)C(c3ccc(Br)cc3)C2C(=O)N1c1ccccc1C(F)(F)F` (configuration not stated): 13.4% (inactive). The figure for `O=C(NC(c1ccccc1)c1ccccc1)c1ccc([N+](=O)[O-])cc1Cl` is 14.7% (inactive). For `COc1ccc(-c2nc3cc(NC(=O)C(C)C)ccc3o2)cc1OC`, the inhibition was -6.3% (inactive).

In the case of `CCc1ccc2oc(-c3ccc(NC(=O)c4ccccc4[N+](=O)[O-])cc3)nc2c1`, the inhibition was 17.7% (inactive).

Take `O=C1NC(=Nc2ccc(F)cc2)S/C1=C\c1cccs1`: the inhibition is 12.6% (inactive). Next, `O=c1c(Cl)c(Cl)cnn1Cc1c(Cl)ccc(Cl)c1Cl`: 5% (inactive); `Cc1cc(C)n(C(=O)COc2cccc3ccccc23)n1`: 7.8% (inactive); `COc1ccc(N2C(=O)C=CC2=O)c([N+](=O)[O-])c1`: 97.8% (active). Next, `O=C(NC(=S)Nc1ccc2oc(-c3cccnc3)nc2c1)c1ccc(Cl)cc1`: -3.5% (inactive). The figure for `CS(=O)(=O)N1CCN(C(=O)Cc2ccccc2)CC1` is 7.7% (inactive); for `Cc1cccc(-c2cc(NC(=O)COc3ccc(Cl)cc3Cl)n[nH]2)c1` it is -2.4% (inactive); for `CCOC(=O)c1cc2n(n1)C(C(F)(F)F)CC(c1ccco1)N2` (configuration not stated) it is 1.4% (inactive). With `CCOc1cccc2c1N(C(=O)c1ccc(OC)cc1)C(C)(C)C(=S)C2=C1SC(C(=O)OC)=C(C(=O)OC)S1`, the inhibition was 0.9% (inactive). Next, `O=C(NCCCc1ccccc1)C1(c2ccccc2)CCCC1`: 27% (inactive); `CC(C)c1ccc(/C=C(\C(=O)c2ccccc2Cl)c2nc3ccccc3o2)cc1`: 10.6% (inactive); `Cc1ccc(NC2=CC(=O)C=CC2=O)c(C)c1`: -2.9% (inactive).

Consider `COc1ccc(CNS(=O)(=O)c2ccc(Cl)cc2)cc1`, for which the inhibition was -5% (inactive).

For `Cc1ccc(C(=O)C[n+]2cc(-c3ccccc3)n3c2CCCCC3)cc1`, the inhibition is 54.5% (active). Next, `CCOc1ccc(/C=C2/Sc3ccccc3C2=O)cc1OCC`: 6.1% (inactive).

Consider `Cc1cccc(N2C(=O)S/C(=C/c3ccc(N(C)C)cc3)C2=O)c1`, for which the inhibition was 15.9% (inactive). The figure for `CC(C)C(=O)Nc1ccc2c3c(cccc13)CC2` is 0.3% (inactive). The figure for `CCC(=O)N1CCN(c2ccc(C(=O)c3ccccc3)cc2F)CC1` is -2.8% (inactive); for `COc1cc(C(=S)N2CCOCC2)cc(OC)c1OC(=O)c1ccc(Br)cc1` it is 15.4% (inactive); for `COc1cc(/C=C2/SC(=S)NC2=O)ccc1OCCOCCOc1ccc(C)cc1` it is 18.6% (inactive). Next, `O=C(c1nn2c(c1Cl)NC(c1cccs1)CC2C(F)(F)F)N1CCN(c2ccc(F)cc2)CC1` (configuration not stated): 5.2% (inactive). Take `CC1=C(C(=O)OCC2CCCO2)C(c2cccc(C(F)(F)F)c2)C2=C(CCCC2=O)N1` (configuration not stated): the inhibition is -1.6% (inactive). Next, `O=C(CC(Nc1ccc2ncccc2c1)c1ccc(F)cc1)c1ccccc1` (configuration not stated): 3.6% (inactive). As to `O=C(CSc1ccccn1)N1c2ccccc2Sc2ccccc21`, the inhibition was 10.2% (inactive).

On to `COc1cc(C=C2C(=O)NC(=O)NC2=O)ccc1OCCOc1ccc([N+](=O)[O-])cc1`, for which the inhibition is 52.6% (active). Next, `COc1ccc(CC(=O)Nc2cc(NC(=O)Cc3ccc(OC)cc3)cc(C(=O)NC(C)(C)C)c2)cc1`: 8.2% (inactive); `COc1ccc(N=Cc2sccc2C)c([N+](=O)[O-])c1`: 4.3% (inactive); `CC(Oc1cccc(Cl)c1)C(=O)Nc1ccccc1C(=O)N1CCN(Cc2ccccc2)CC1` (configuration not stated): 0.3% (inactive). With `COc1ccc2oc(=O)c(C(N)=O)cc2c1`, the inhibition is 2.8% (inactive). For the molecule `N#Cc1c(N)nc2sc(C(=O)Nc3ccccc3)c(N)c2c1-c1ccco1`, the inhibition is 65.7% (active). For `CCOC(=O)c1ccc(N2NC(=O)/C(=C/c3ccc(O)cc3)C2=O)cc1`, the inhibition is 5.1% (inactive).

As for `FC(F)(F)c1ccc(/C=N\N2CCN(Cc3cccc4ccccc34)CC2)cc1`, the inhibition was 3.6% (inactive).

As for `Cc1ccc(/C=N\NC(=O)c2cccnc2)o1`, the inhibition was 1.6% (inactive).

For the molecule `CCOc1ccccc1NC(=O)c1ccc(CN2CCOCC2)cc1`, the inhibition is 6.1% (inactive). Next, `COc1ccc(OC)c(C=NN2CCN(Cc3ccc(C)cc3C)CC2)c1`: 11.9% (inactive). The figure for `CCN(CC)c1ccc(C=C2C(=O)N(C)C(=O)N(C)C2=O)c(O)c1` is 120% (active); for `COc1cc(/C=C2/C(=O)NC(=O)N(c3ccc(C)cc3)C2=O)ccc1OCCOc1ccc([N+](=O)[O-])cc1` it is 20.3% (inactive); for `Cc1cccc(NC(=O)CSc2ncn[nH]2)c1` it is 1.3% (inactive). The figure for `CC(C)(C)c1ccc(C2C(C(=O)c3ccco3)=C(O)C(=O)N2c2ncc(S(=O)(=O)c3ccc([N+](=O)[O-])cc3)s2)cc1` (configuration not stated) is 9.7% (inactive). In the case of `Cc1ccc(/C=C/C(=O)Nc2ccc(Br)cc2)o1`, the inhibition is 42.5% (active). Next, `CCOc1cc(/C=c2\sc3nc4ccccc4n3c2=O)ccc1OC(C)c1ccccc1` (configuration not stated): 2.5% (inactive); `COc1ccc(OC)c(N(CC(=O)Nc2cccc(Br)c2)S(C)(=O)=O)c1`: 9.1% (inactive). For the molecule `Cc1ccc(N2C(=O)CC(NCCc3ccccc3F)C2=O)cc1` (configuration not stated), the inhibition was 8.2% (inactive). As to `COc1cccc(C2C(C(=O)Nc3ccccc3)=C(C)N=c3s/c(=C\c4ccncc4)c(=O)n32)c1` (configuration not stated), the inhibition is 2.2% (inactive). Next, `COc1ccc(/C=c2\sc3n(c2=O)C(c2ccc(OC)cc2)C(C(=O)OC(C)C)=C(C)N=3)cc1` (configuration not stated): -0.7% (inactive). Next, `CCN1C(=O)/C(=C\c2cn(CCOc3ccccc3)c3ccccc23)SC1=S`: 11.7% (inactive). Next, `CC(C)(C)N1C(=O)NC(=O)C(=Cc2cccs2)C1=O`: 75.4% (active); `O=C(NC(=S)Nc1ccc2oc(-c3ccc(Br)cc3)nc2c1)c1ccco1`: 17% (inactive); `CCC(=O)/C=C1\Sc2ccccc2N1CC`: -1.3% (inactive).

Take `CCOC(=O)C1=C(C)N=c2s/c(=C/c3c[nH]c4ccccc34)c(=O)n2C1c1ccc(F)cc1` (configuration not stated): the inhibition is -6.3% (inactive). Consider `COc1ccccc1N1CCN(C(=O)c2cnn3c2NC(c2ccc(Br)cc2)CC3C(F)(F)F)CC1` (configuration not stated), for which the inhibition was 7.2% (inactive). Consider `O=C(NCCN1CCOCC1)/C(=C/c1ccc(F)cc1)NC(=O)c1ccccc1`, for which the inhibition is 15.5% (inactive).

Turning to `Cc1ccccc1NC(=O)C(=O)NCc1ccco1`, the inhibition is 10.2% (inactive). The figure for `COc1ccc(/C=C2\C(=O)NC(=S)N(c3ccc(Br)cc3)C2=O)cc1` is 5.9% (inactive); for `O=C(NCCc1c[nH]c2ccccc12)c1cccs1` it is 8.2% (inactive); for `Cc1cccc(N(CC(=O)O)S(C)(=O)=O)c1` it is 4.5% (inactive).

As to `O=C1C2C3C=CC(C3)C2C(=O)N1/N=C\c1ccc(-c2ccccc2[N+](=O)[O-])o1` (configuration not stated), the inhibition was 10.6% (inactive).

With `COc1ccc(C(=O)CSc2nc(C)cc(C)n2)cc1[N+](=O)[O-]`, the inhibition was 18% (inactive). The figure for `Cn1c(=O)c2c(nc(Sc3ncn[nH]3)n2C)n(C)c1=O` is -6.5% (inactive); for `COC(=O)C1=C(C)NC2=C(C(=O)c3ccccc32)C1c1ccc(OCc2ccc(F)cc2)c(OC)c1` (configuration not stated) it is -0.7% (inactive). The figure for `O=C(NCc1ccccc1)C1CC(=O)N(c2ccc(Cl)cc2)C1` (configuration not stated) is 2.8% (inactive); for `CCOC(=O)c1ccc(-c2ccc(/C=C(/C#N)C(=O)Nc3ccc4ccccc4c3)o2)cc1` it is -1.8% (inactive).

`O=C(c1cnn2c(C(F)(F)F)cc(-c3cccs3)nc12)N1CCCc2ccccc21`: the inhibition is 14.1% (inactive). For the molecule `COc1ccc(C2CC(=O)C3=C(C2)Nc2ccccc2NC3c2ccc(SC)cc2)cc1` (configuration not stated), the inhibition was 11% (inactive). With `O=C(COc1ccccc1)Nc1ccc(NC(=O)COc2ccccc2)cc1`, the inhibition was 2.2% (inactive). Next, `COc1ccc(Br)cc1/C=C1/SC(=S)N(c2cccc(C(F)(F)F)c2)C1=O`: 11.5% (inactive). In the case of `O=C(NCc1ccco1)/C(=C/c1cccc(Oc2ccccc2)c1)NC(=O)c1ccccc1`, the inhibition was 9.7% (inactive).

Consider `Cc1ccc(COc2ccc3oc(C)c(C(=O)O)c3c2)cc1`, for which the inhibition is 5.2% (inactive). Next, `O=C(CN(c1cccc(Br)c1)S(=O)(=O)c1ccccc1)N1CCOCC1`: 3.1% (inactive). On to `O=C(/C=C/c1cc2c(cc1Br)OCO2)c1cccc([N+](=O)[O-])c1`, for which the inhibition is 2.3% (inactive). On to `COc1ccc2oc(=O)c(-c3ccc(I)cc3)cc2c1`, for which the inhibition is 1.3% (inactive).
